± gives the standard deviation of the averaged measurements.
Legend:
DLD1 [1] = assay: cell viability (CellTiter-Glo) relative to plate median (fraction of plate median); higher = more viable cells; settings: 5 µM; treatment time 24 h; reporter: 7TFP
How it was run: (§1)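 Values are well luminescence normalised to the plate median, from either a firefly luciferase or a CellTiterGlo readout on parallel plates. The cells, colorectal cancer lines stably transduced with lentiviral 7TFP or TCF4/Wnt firefly luciferase reporters, were treated with library compounds at a final 5 µM for 24 h. The mean of two independent replicates is listed.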

HCT116 = assay: as above; settings: 5 µM; treatment time 24 h; reporter: TCF4/Wnt
How it was run: as §1

SW480 [2] = assay: as above; settings: 5 µM; treatment time 24 h; reporter: 7TFP
How it was run: as §1

DLD1 [3] = assay: TCF/Wnt firefly luciferase reporter signal relative to plate median (fraction of plate median); higher = higher Wnt reporter signal; settings: 5 µM; treatment time 24 h; reporter: 7TFP
How it was run: as §1

SW480 [4] = assay: as above; settings: 5 µM; treatment time 24 h; reporter: 7TFP
How it was run: as §1

Compound	cell viability (DLD1 [1])	cell viability (HCT116)	cell viability (SW480 [2])	TCF/Wnt firefly luciferase reporter signal (DLD1 [3])	TCF/Wnt firefly luciferase reporter signal (SW480 [4])
CCn1cc(C(=O)O)c(=O)c2cnc(N3CCCC3)nc21	0.983 ± 0.025	1 ± 0.029	0.955 ± 0.02	0.856 ± 0.055	0.978 ± 0.046
CN1CCC(OC(c2ccccc2)c2ccccc2)CC1	0.969 ± 0.044	1.02 ± 0.014	0.979 ± 0.024	1.12 ± 0.13	1.16 ± 0.092
O=C(O)C1CCCNC1 (stereo not given)	0.994 ± 0.023	1 ± 0.071	0.948 ± 0.067	1.03 ± 0.065	0.938 ± 0.13
O=CN(O)CCCC(NC(=O)C(CO)NC(=O)C1COC(c2ccccc2O)=N1)C(=O)NCCC(=O)NC1CCCN(O)C1=O (stereo not given) [Oxachelin hydrate]	1.09 ± 0.13	1.11 ± 0.12	1.02 ± 0.05	1.2 ± 0.014	0.946 ± 0.16
CCN1CCN(C(=O)N[C@@H](C(=O)N[C@@H]2C(=O)N3[C@@H]2SC(C)(C)[C@@H]3C(=O)O)c2ccccc2)C(=O)C1=O	0.994 ± 0.0085	0.993 ± 0.039	1.02 ± 0.039	1.05 ± 0.014	1.03 ± 0.086
CN1CCC(=C2c3ccccc3CC(=O)c3sccc32)CC1	0.988 ± 0.046	1.04 ± 0.083	0.988 ± 0.017	0.956 ± 0.021	0.934 ± 0.042
COc1cc(C(=O)NCc2ccc(OCCN(C)C)cc2)cc(OC)c1OC	0.99 ± 0.057	1 ± 0.13	0.996 ± 0.077	0.871 ± 0.12	0.851 ± 0.06
CC(=O)OC[C@@]1(O)C[C@@]23CC[C@@H]4c5ccoc5CC[C@@]4(C)[C@@H]2CC[C@@H]1C3	1.02 ± 0.028	1.05 ± 0.042	1.02	1.08 ± 0.16	1.16 ± 0.057
C=C1C(=O)[C@]23[C@H](CC[C@@H]1[C@@H]2O)[C@]12CO[C@@]3(O)[C@H](O)[C@H]1C(C)(C)CC[C@@H]2O	0.931 ± 0.058	1.12 ± 0.19	1.045 ± 0.0071	0.876 ± 0.015	0.731 ± 0.035
COC(=O)[C@@H]1OC(=O)[C@H]2O[C@@]23[C@@]1(C)CCC1[C@@]2(C)CCC(=O)C(C)(C)C2C[C@@H](OC(C)=O)[C@]13C (stereo not given in full)	0.995 ± 0.078	1.1 ± 0.085	1.01 ± 0.034	0.994 ± 0.037	0.967 ± 0.038
O=S(=O)(O)CCS	1.01 ± 0.058	1.06 ± 0.014	1.02 ± 0.054	1.01 ± 0.19	1.1 ± 0.028
COc1cc2nc(N3CCN(C(=O)C4CCCO4)CC3)nc(N)c2cc1OC (stereo not given)	1.05 ± 0.05	0.991 ± 0.11	1.03 ± 0.05	1.14 ± 0.13	1 ± 0.039
NC[C@H]1O[C@H](O[C@H]2[C@H](O)[C@@H](O[C@H]3O[C@H](CO)[C@@H](O)[C@H](N)[C@H]3O)[C@H](N)C[C@@H]2N)[C@H](N)C[C@@H]1O	0.854 ± 0.012	0.922 ± 0.073	0.998 ± 0.06	0.992 ± 0.0042	1.05 ± 0.076
Cc1ccc(=O)n(-c2ccccc2)c1	0.911 ± 0.041	0.866 ± 0.096	0.945 ± 0.014	0.952 ± 0.17	1.08 ± 0.14
COc1cc(O)c2c(c1)C(=O)c1cc3c(c(OC)c1C2=O)[C@@H]1CCO[C@@H]1O3 [Aversin]	1.24 ± 0.17	1.18 ± 0.021	1.12 ± 0.021	0.95 ± 0.059	1.02 ± 0.16
CCOC(=O)C1=C(C)NC(C)=C(C(=O)OC)C1c1cccc([N+](=O)[O-])c1 (stereo not given)	0.964 ± 0.03	1.02 ± 0.15	0.95 ± 0.057	1.06 ± 0.035	1.01 ± 0.039
O=C(O)c1cc(O)c(=O)c2c(O)c(O)ccc2c1	1.02 ± 0.028	1.04 ± 0.12	1.01 ± 0.035	1.05 ± 0.035	1.02 ± 0.021
CC(=O)Nc1ccc(S(=O)(=O)Nc2ccc([N+](=O)[O-])cc2)cc1	0.868 ± 0.03	0.933 ± 0.12	1.02 ± 0.028	1.1 ± 0.071	1.08 ± 0.042

Compound	cell viability (DLD1 [1])	cell viability (HCT116)	cell viability (SW480 [2])	TCF/Wnt firefly luciferase reporter signal (DLD1 [3])	TCF/Wnt firefly luciferase reporter signal (SW480 [4])
C=C[C@H]1CN2CC[C@H]1C[C@H]2[C@H](O)c1ccnc2ccc(OC)cc12	1.11 ± 0.035	1.06 ± 0.021	1.07 ± 0.092	1.205 ± 0.0071	0.983 ± 0.11
Cc1c(NC(=O)c2cccnc2)c(=O)n(-c2ccccc2)n1C	1.01	1.1 ± 0.042	0.981 ± 0.015	1.06 ± 0.17	1 ± 0.037
O=C1NC(Cc2ccc(O)cc2)C(=O)NC1Cc1ccc(O)cc1 (stereo not given) [Cyclo(tyrosyltyrosyl)]	0.902 ± 0.091	0.942 ± 0.11	0.953 ± 0.011	1.04 ± 0.057	0.98 ± 0.023
CC(=O)N(c1onc(C)c1C)S(=O)(=O)c1ccc(N)cc1	1.02 ± 0.034	1.05 ± 0.19	0.935 ± 0.06	0.933 ± 0.0014	0.985 ± 0.021
CC(c1cc2ccccc2s1)N(O)C(N)=O (stereo not given)	1.03 ± 0.067	1.02 ± 0.057	1.05 ± 0.035	1.13 ± 0.014	0.946 ± 0.074
C=CC(C1=CC(=O)C(OC)=CC1=O)c1ccccc1 (stereo not given)	0.983 ± 0.0014	1.05 ± 0.042	1.03 ± 0.021	0.985 ± 0.079	1.01 ± 0.054
O=C(CCCCC(=O)Nc1c(I)cc(I)c(C(=O)O)c1I)Nc1c(I)cc(I)c(C(=O)O)c1I	1.05	1.08 ± 0.16	1.01 ± 0.03	1.05 ± 0.028	1.06 ± 0.021
CC(=O)NCCCS(=O)(=O)O	1.03 ± 0.091	1.03 ± 0.028	1.025 ± 0.0071	1.12 ± 0.11	1.06 ± 0.071
O=c1c(O)cccc2cc(O)c(O)c(O)c12	1.06 ± 0.057	0.914 ± 0.056	1.01 ± 0.037	1.04 ± 0.014	0.944 ± 0.094
CC(=O)Oc1cccc(O)c1	1.01 ± 0.095	1.06 ± 0.042	1.07 ± 0.021	0.952 ± 0.097	1.05 ± 0.028
C[C@@H]1O[C@@H](O[C@H]2[C@H](Oc3cc(O)c4c(c3)O[C@H](c3ccc(O)cc3)CC4=O)O[C@H](CO)[C@@H](O)[C@@H]2O)[C@H](O)[C@H](O)[C@H]1O	1.07 ± 0.042	0.916 ± 0.11	0.975 ± 0.02	0.992 ± 0.24	1.01 ± 0.16
COc1ccccc1OCC(O)CO (stereo not given)	0.953 ± 0.015	1.08 ± 0.05	1.03 ± 0.052	1.09 ± 0.028	1.01 ± 0.095
Cc1ccnc(NS(=O)(=O)c2ccc(N)cc2)n1	0.968 ± 0.059	0.974 ± 0.052	0.953 ± 0.04	0.924 ± 0.019	0.929 ± 0.1
CC(=O)[C@@]1(O)CC[C@H]2[C@@H]3CCC4=CC(=O)CC[C@]4(C)[C@H]3CC[C@@]21C	0.947 ± 0.12	0.926 ± 0.063	0.922 ± 0.12	1.035 ± 0.0071	1.02
CN1CCC(=C2c3ccccc3CCc3sccc32)CC1	1.07 ± 0.014	1.14 ± 0.17	1.1 ± 0.064	1.05 ± 0.11	0.934 ± 0.061
O=[N+]([O-])c1cccc2cn[nH]c12	1.015 ± 0.0071	0.987 ± 0.076	0.962 ± 0.047	1.1 ± 0.042	1.14 ± 0.021
CS(=O)(=O)OCCCCOS(C)(=O)=O	1.12 ± 0.2	1.06 ± 0.028	1.06 ± 0.05	0.9365 ± 0.005	0.984 ± 0.037

Reference: the supplement of paper PMC6522484
